Measurements taken from PubChem BioAssay (Tox21).
Values without a mark were called inactive. Inconclusive results are not listed. Where a call stands in place of a potency, no number is given. The source made the active and inactive calls. Unless noted, the call rests on the fitted dose curve; in most records, active means well fitted curve in the direction sought with a large enough effect in the repeat runs; inconclusive means weak or mixed curves; inactive means no such curve, though single readings can be large; an effect the other way counts as inactive or inconclusive.

What was measured:
[1] = qHTS RealTime-Glo MT Cell Viability Assay in HepG2 cells - 24 hour (AID 1224867); further: nearly all actives have a fitted effect of over 50% in size
How it was run: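 Luminescence read-out: viable HepG2 cells reduce a prosubstrate to a NanoLuc substrate, giving a signal proportional to live cell number. Reads taken at 0, 8, 16, 24, 32 and 40 h of compound exposure at 37 C.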

[2] = qHTS RealTime-Glo MT Cell Viability Assay in HEK293 cells - 32 hour (AID 1224868); further: top concentration of the series differs between compounds; nearly all actives have a fitted effect of over 50% in size
How it was run: (§1)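 Nonlytic real-time viability readout: viable cells convert prosubstrate to NanoLuc substrate, giving luminescence proportional to live cell number. HEK293, 600 cells/well, compound added after 5 h, continuous culture at 37 C.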

[3] = A CellTox Green Cytotoxicity Assay to monitor cytotoxicity in HEK293 cells - 0 hour (AID 1224869); further: nearly all actives have a fitted effect of over 50% in size
How it was run: (§2)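 Dead-cell fluorescence measured kinetically: asymmetric cyanine dye, HEK293, 600 cells/well, 5 h settle, 23 nL cpd/DMSO, 37 C, reads 0–40 h every 8 h.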

[4] = qHTS RealTime-Glo MT Cell Viability Assay in HepG2 cells - 40 hour (AID 1224870); further: nearly all actives have a fitted effect of over 50% in size
How it was run: (§3)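 HepG2 cells (600/well) mixed with RealTime-Glo MT reagent, settled 5 h at 37 C/5% CO2 before compound addition. Nonlytic NanoLuc luminescence from viable-cell prosubstrate reduction read repeatedly during 40 h treatment at 37 C.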

[5] = A CellTox Green Cytotoxicity Assay to monitor cytotoxicity in HEK293 cells - 40 hour (AID 1224871); further: nearly all actives have a fitted effect of over 45% in size; further: potency means the concentration at half of the fitted maximal effect
How it was run: as §2

[6] = qHTS RealTime-Glo MT Cell Viability Assay in HEK293 cells - 16 hour (AID 1224872)
How it was run: as §1

[7] = qHTS RealTime-Glo MT Cell Viability Assay in HepG2 cells - 8 hour (AID 1224873); further: nearly all actives have a fitted effect of over 55% in size
How it was run: as §3

[8] = qHTS RealTime-Glo MT Cell Viability Assay in HEK293 cells - 40 hour (AID 1224874); settings: RealTime-Glo luminescence; max response: stronger effect = lower value; further: nearly all actives have a fitted effect of over 50% in size
How it was run: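 600 HEK293 cells per well, dispensed already mixed with RealTime-Glo MT reagents. Compound dosing came 5 h later. The same wells were read for luminescence at 0, 8, 16, 24, 32 and 40 h of exposure at 37 C.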

[9] = A CellTox Green Cytotoxicity Assay to monitor cytotoxicity in HEK293 cells - 24 hour (AID 1224875); further: nearly all actives have a fitted effect of over 45% in size
How it was run: as §2

[10] = qHTS assay to identify small molecule agonists of the estrogen related receptor (ERR) signaling pathway from Tox21 library (AID 1224849; calls by dose curve; further: nearly all actives have a fitted effect of over 15% in size); settings: ERR reporter cell line, ONE-Glo luciferase, 18 h; at 92.4 µM (top of the series) unless noted
How it was run: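 Quantitative HTS in agonist format: NTP ERR cell line, compounds transferred in DMSO after 6 h plating, 18 h incubation at 37 C, ONE-Glo luminescence endpoint.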

| Structure (SMILES) | outcome [1] | Potency [2] | Potency [3] | outcome [4] | Potency [5] | Potency [6] | outcome [7] | max response [8] [%] | Potency [9] | activity change, positive = activation [10] |
| --- | --- | --- | --- | --- | --- | --- | --- | --- | --- | --- |
| CN(C)CCCCl | inactive | inactive | inactive | inactive | inactive | inactive | inactive | 0.853 | inactive |  |
| Cc1ccc(C)c([N+](=O)[O-])c1 | inactive | inactive | inactive | inactive | inactive | inactive | inactive | 12.1 | inactive |  |
| CC(=O)CC(=O)Nc1ccc(C)cc1C | inactive | inactive | inactive | inactive | inactive | inactive | inactive | -1.23 | inactive |  |
| CCC[C@@H]1C[C@@H](C(=O)N[C@@H]([C@H]2O[C@H](SC)[C@H](O)[C@@H](O)[C@H]2O)[C@@H](C)O)N(C)C1 | inactive | inactive | inactive | inactive | inactive | inactive | inactive | 0.684 | inactive |  |
| O=C(O)CCCCCC(=O)O | inactive | inactive | inactive | inactive | 22 µM (active) | inactive | inactive | 0.774 |  | 1.8% |
| CC1=C(C(=O)O)N2C(=O)[C@@H](NC(=O)[C@H](N)c3ccccc3)[C@H]2SC1 | inactive | inactive | inactive | inactive | inactive | inactive | inactive | 0.975 | inactive | 5.12% [at 42.5 µM] |
| O=C(CCCCC(=O)Nc1c(I)cc(I)c(C(=O)O)c1I)Nc1c(I)cc(I)c(C(=O)O)c1I | inactive | inactive | inactive | inactive | inactive | inactive | inactive | -12.6 | inactive | -37% [at 42.5 µM] |
| CCC(=O)c1c(O)cc(O)cc1O | inactive | inactive | inactive | inactive |  | inactive | inactive | 11.1 | inactive | -13.5% [at 42.5 µM] |
| Nc1nc(-c2ccccc2)c(Br)c(=O)[nH]1 |  | inactive | inactive | inactive | inactive | inactive | inactive | -3.06 | inactive | -6.57% [at 42.5 µM] |
| OCC(O)CN1CCN(c2ccccc2)CC1 (stereo not drawn) | inactive | inactive | inactive | inactive | inactive | inactive | inactive | 1.76 | inactive |  |
| CC/C=C\CCOC(=O)c1ccccc1O | inactive | inactive | inactive | inactive | inactive | inactive | inactive | 19.1 | inactive | 2.25% |
| ONc1ccccc1 | inactive | inactive | inactive |  |  | inactive | inactive | -13.8 | inactive | 20.7% (active) |
| CCCC(=O)OCCC(C)CCC=C(C)C (stereo not drawn) | inactive | inactive | inactive | inactive | inactive | inactive | inactive | 0.963 | inactive | -4.9% |
| c1ccc2c(CC3=NCCN3)cccc2c1 | inactive | inactive | inactive | inactive | inactive | inactive | inactive | -13.3 | inactive | 4.17% [at 42.5 µM] |
| CN(C)CCCO[C@@H]1[C@H]2OC(C)(C)O[C@H]2O[C@@H]1C(O)CO (stereo partly drawn) | inactive | inactive | inactive |  | inactive | inactive | inactive | 0.847 | inactive | 6.19% [at 42.5 µM] |
| O=C1OCCO1 | inactive | inactive | inactive | inactive | 0.291 µM (active) | inactive | inactive | 1.36 | inactive |  |
| Cc1c(N)cccc1Cl | inactive | inactive | inactive | inactive | inactive | inactive | inactive | 5.05 | inactive |  |
| CC(=O)c1cc(C)oc1C | inactive | inactive | inactive | inactive | inactive | inactive | inactive | -0.494 | inactive |  |
| CO[C@@]1(NC(=O)Cc2cccs2)C(=O)N2C(C(=O)O)=C(COC(N)=O)CS[C@@H]21 | inactive | inactive | inactive | inactive | inactive | inactive | inactive | 0.152 | inactive |  |
| C=CC(=O)CCCCC | inactive | inactive | inactive | inactive | inactive | inactive | inactive | -1.98 | inactive |  |
| CCOc1cccc(N)c1 | inactive | inactive | inactive | inactive | inactive | inactive | inactive | 2.76 | inactive |  |
